Measurements from PubChem BioAssay (NCATS).
Results filed as inconclusive are left out. Active and inactive are the calls of the source. Unless noted, calls follow the shape of the dose curve; as a rule, active = well fitted curve in the direction sought with a large enough effect; inconclusive = small, poorly fitted or top-dose-only effect, or another doubt; inactive = no such curve, though single readings can be large; an effect the other way counts as inactive or inconclusive.

Columns and labels:
[1] = qHTS assay for measurement of the activity of small molecule inhibitors on Zika virus induced Caspase-3 activity in human iPSC derived neural progenitor cells (hNPCs) (AID 1224857); also: nearly all actives have a fitted effect of over 65% in size
Procedure, shortened: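 Pretreat hNPCs with compound 1 h; infect ZIKV 2 FFU/cell; 6 h 37 C, 5% CO2; Caspase-Glo 3/7, 30 min RT; luminescence; normalize to no-virus and virus-only wells.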

[2] = qHTS assay for measurement of the activity of small molecule inhibitors on Zika virus induced Caspase-3 activity in human astrocytoma cells (AID 1224859)
Procedure, shortened: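 Human SNB-19 astrocytoma cells in RPMI 1640 with 10% FBS receive compound one hour ahead of Zika virus at 2 FFU/cell. After 6 h infection, caspase-3/7 activity is detected by Caspase-Glo luminescence.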

[3] = qHTS assay to identify small molecule inhibitors of chordoma cells - UCH-1 (AID 1259355); also: nearly all actives have a fitted effect of over 55% in size
Procedure, shortened: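 Seed 800 cells per well; incubate overnight at 37 C, 5% CO2. Add test compounds (15 concentrations), then the auranofin–topoisomerase-agent combination. Incubate 48hr, add CellTiter-Glo, wait 30min, read luminescence.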

[4] = qHTS assay to identify small molecule inhibitors of chordoma cells - UCH-2 (AID 1259356)
[5] = NS1 protein of Zika virus - qHTS assay to identify small molecule inhibitors in human HEK 293 cells (AID 1347053); also: nearly all actives have a fitted effect of over 55% in size
Procedure, shortened: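 Following 20 h seeding, HEK 293 cells took compound, then 1 h later ZIKV MR766 (MOI = 0.5). Incubation ran 24 h at 37 C before TR-FRET detection of NS1; a drop in signal indicates inhibition.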

[6] = qHTS of pediatric cancer cell lines to identify multiple opportunities for drug repurposing: Primary screen for TC32 cells (AID 1347089); also: nearly all actives have a fitted effect of over 60% in size
Procedure, shortened: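 TC32 cells, 500-1,000/well in growth medium, compound-treated 48 h at 37 °C; viability from CellTiter-Glo luminescence. Primary screen: MIPE 11-point (0.78 nM–46 µM final), NPC 8-point (0.59 nM–46 µM final); confirmatory at 11-point dilutions.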

[7] = qHTS of pediatric cancer cell lines to identify multiple opportunities for drug repurposing: Primary screen for DAOY cells (AID 1347090); also: nearly all actives have a fitted effect of over 55% in size
Procedure, shortened: (§1)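 Cell viability, CellTiter-Glo luminescence; 500-1,000 cells/well, 8- or 11-point titration, 48 h compound exposure at 37 degrees C, 5% CO2. Controls: DMSO neutral, bortezomib 2.3 µM final as positive.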

[8] = qHTS of pediatric cancer cell lines to identify multiple opportunities for drug repurposing: Primary screen for SJ-GBM2 cells (AID 1347091)
Procedure, shortened: as §1

[9] = qHTS of pediatric cancer cell lines to identify multiple opportunities for drug repurposing: Primary screen for SK-N-MC cells (AID 1347093)
Procedure, shortened: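 Metabolically active cells were quantified by ATP-dependent luminescence (CellTiter-Glo, 15 min at room temperature) following 48 h treatment. Cells had been plated at 500-1,000 per well and settled for 5 h beforehand.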

[10] = qHTS of pediatric cancer cell lines to identify multiple opportunities for drug repurposing: Primary screen for BT-37 cells (AID 1347094)
Procedure, shortened: (§2)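 Readout: CellTiter-Glo luminescence, 48 h treatment. Controls DMSO (neutral) and bortezomib 2.3 µM final (positive). Potency and efficacy taken from primary-screen concentration-response curves.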

[11] = qHTS of pediatric cancer cell lines to identify multiple opportunities for drug repurposing: Primary screen for NB-EBc1 cells (AID 1347095)
Procedure, shortened: as §2

[12] = qHTS of pediatric cancer cell lines to identify multiple opportunities for drug repurposing: Primary screen for U-2 OS cells (AID 1347096); also: nearly all actives have a fitted effect of over 50% in size
Procedure, shortened: (§3)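 Cells (500-1,000/well) rested 5 h, then received compounds for 48 h; metabolically active cells were measured by CellTiter-Glo luminescence. Final concentrations spanned up to 46 µM (MIPE, 11-point) or 0.59 nM-46 µM (NPC, 8-point) in primary screens, 11-point in follow-ups.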

[13] = qHTS of pediatric cancer cell lines to identify multiple opportunities for drug repurposing: Primary screen for Saos-2 cells (AID 1347097); also: nearly all actives have a fitted effect of over 40% in size
Procedure, shortened: as §2

[14] = qHTS of pediatric cancer cell lines to identify multiple opportunities for drug repurposing: Primary screen for SK-N-SH cells (AID 1347098); also: nearly all actives have a fitted effect of over 65% in size
Procedure, shortened: as §3

[15] = qHTS of pediatric cancer cell lines to identify multiple opportunities for drug repurposing: Primary screen for A673 cells (AID 1347092); also: nearly all actives have a fitted effect of over 45% in size
Procedure, shortened: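 A673 cells (500-1,000 cells/well) were treated 48 hours at 37 degrees C with compounds at 11-point (0.78 nM to 46 µM) or 8-point (0.59 nM to 46 µM) dilutions. Viability read by CellTiter-Glo luminescence; concentration-response curves fitted.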

[16] = P-glycoprotein substrates identified in KB-8-5-11 adenocarcinoma cell line, qHTS therapeutic library screen (AID 1346987); conditions: outcome: dose series up to 44.5 µM; also: nearly all actives have a fitted effect of over 65% in size
Procedure, shortened: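 Steps: plate 500 KB-8-5-11 cells/well in DMEM + 10% FCS (colchicine removed); pin compounds in dose-response; incubate 72 h, 37 degree C, 5% CO2; add CellTiter-Glo, 5 min; read luminescence.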

[17] = qHTS profiling of the MIPE4 collection as inhibitors of Plasmodium falciparum (DD2) proliferation (AID 743345; call rule not given here); conditions: P. falciparum Dd2 in erythrocytes, SYBR Green DNA, 72 h; at 9.64 µM (top of the series) unless noted
Procedure, shortened: (§4)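 Erythrocytes infected with P. falciparum (0.3% parasitemia, 2.5% hematocrit) incubated with compounds 72 h at 37 C, 5% CO2. Lysis with saponin/Triton buffer containing SYBR Green I, overnight at room temperature in the dark; DNA fluorescence (485/535 nm) normalised to 0.29 uM artemisinin and DMSO.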

[18] = qHTS profiling of the MIPE4 collection as inhibitors of Plasmodium falciparum (DD2) proliferation (Rep 2) (AID 743346; call rule not given here); conditions: P. falciparum Dd2 in erythrocytes, SYBR Green DNA, 72 h; at 9.64 µM (top of the series) unless noted
Procedure, shortened: as §4

[19] = qHTS profiling of the MIPE4 collection as inhibitors of Plasmodium falciparum (HB3) proliferation (AID 743347; call rule not given here); conditions: P. falciparum HB3 in erythrocytes, SYBR Green DNA, 72 h; at 9.64 µM (top of the series) unless noted
Procedure, shortened: as §4

CC1(C)S[C@@H]2[C@H](N=CN3CCCCCC3)C(=O)N2[C@H]1C(=O)O
inactive: outcome [1] | outcome [2] | outcome [3] | outcome [4] | outcome [5] | outcome [6] | outcome [7] | outcome [8] | Potency [9] | outcome [10] | outcome [11] | outcome [12] | outcome [13] | outcome [14]

CCCCCC(C)N (stereo not given)
inactive: outcome [1] | outcome [2] | outcome [3] | outcome [4] | outcome [5] | outcome [6] | outcome [7] | outcome [8] | Potency [9] | outcome [10] | outcome [11] | outcome [12] | outcome [13] | outcome [14]

O=C1c2cccc(O)c2C(=O)c2c(O)cccc21
inactive: outcome [1] | outcome [2] | outcome [3] | outcome [4] | outcome [5] | outcome [7] | outcome [8] | outcome [15] | Potency [9] | outcome [10] | outcome [12] | outcome [13] | outcome [14]

CC(O)CCCCn1c(=O)c2c(ncn2C)n(C)c1=O (stereo not given)
inactive: outcome [1] | outcome [2] | outcome [3] | outcome [4] | outcome [5] | outcome [7] | outcome [8] | outcome [15] | Potency [9] | outcome [10] | outcome [12] | outcome [13] | outcome [14]

CC[C@H](C)[C@H](N)C(=O)O
inactive: outcome [1] | outcome [2] | outcome [3] | outcome [4] | outcome [5] | outcome [6] | outcome [7] | outcome [8] | outcome [15] | Potency [9] | outcome [10] | outcome [11] | outcome [12] | outcome [13] | outcome [14]

NS(=O)(=O)c1cc(-c2nn[nH]n2)c(NCc2cccs2)cc1Cl
inactive: outcome [1] | outcome [2] | outcome [3] | outcome [16] | outcome [5] | outcome [6] | outcome [7] | outcome [8] | outcome [15] | Potency [9] | outcome [10] | outcome [11] | outcome [12] | outcome [13]

C[C@]1(Cn2ccnn2)[C@H](C(=O)O)N2C(=O)C[C@H]2S1(=O)=O
inactive: outcome [1] | outcome [2] | outcome [3] | outcome [4] | outcome [5] | outcome [7] | outcome [8] | outcome [15] | Potency [9] | outcome [10] | outcome [11] | outcome [12] | outcome [13] | outcome [14]

CC(=O)N(CC(O)CO)c1c(I)c(C(=O)NCC(O)CO)c(I)c(C(=O)NCC(O)CO)c1I (stereo not given)
inactive: outcome [1] | outcome [2] | outcome [3] | outcome [4] | outcome [5] | outcome [6] | outcome [7] | outcome [8] | outcome [15] | Potency [9] | outcome [10] | outcome [11] | outcome [12] | outcome [13] | outcome [14]

CC(C)CCCC(C)CCCC(C)CCCCC(C)CCCC(C)CCCC(C)C (stereo not given)
inactive: outcome [1] | outcome [2] | outcome [3] | outcome [4] | outcome [5] | outcome [6] | outcome [7] | outcome [8] | outcome [15] | Potency [9] | outcome [10] | outcome [11] | outcome [12] | outcome [13] | outcome [14]

CC(=O)N[C@@H](Cc1ccc(O)cc1)C(=O)O
inactive: outcome [1] | outcome [2] | outcome [3] | outcome [4] | outcome [5] | outcome [6] | outcome [7] | outcome [8] | outcome [15] | Potency [9] | outcome [10] | outcome [11] | outcome [12] | outcome [14]

COC(=O)c1ccccc1C(=O)c1ccc(OCCN2CCCCC2)cc1
inactive: outcome [1] | outcome [2] | outcome [3] | outcome [4] | outcome [5] | outcome [7] | outcome [8] | outcome [15] | Potency [9] | outcome [10] | outcome [11] | outcome [12] | outcome [13] | outcome [14]

CCCCCCCC(=O)OCC(COC(=O)CCCCCCC)OC(=O)CCCCCCC
inactive: outcome [1] | outcome [2] | outcome [3] | outcome [4] | outcome [5] | outcome [6] | outcome [7] | outcome [8] | outcome [15] | outcome [10] | outcome [11] | outcome [12] | outcome [13]

NS(=O)(=O)c1ccc(C(=O)O)cc1
inactive: outcome [1] | outcome [2] | outcome [3] | outcome [4] | outcome [5] | outcome [6] | outcome [7] | outcome [8] | outcome [15] | Potency [9] | outcome [10] | outcome [11] | outcome [12] | outcome [13] | outcome [14]

Cc1ccc(S(=O)(=O)NC(=O)NC2CCCCC2)cc1
inactive: outcome [1] | outcome [2] | outcome [3] | outcome [4] | outcome [5] | outcome [6] | outcome [7] | outcome [8] | Potency [9] | outcome [10] | outcome [11] | outcome [12] | outcome [13] | outcome [14]

CC(=O)NCc1c(I)c(NC(C)=O)c(I)c(C(=O)O)c1I
inactive: outcome [1] | outcome [2] | outcome [3] | outcome [4] | outcome [5] | outcome [6] | outcome [7] | outcome [8] | outcome [15] | Potency [9] | outcome [10] | outcome [12] | outcome [13] | outcome [14]

CCCNC(C)C(=O)Nc1c(C)csc1C(=O)OC (stereo not given)
inactive: outcome [1] | outcome [2] | outcome [3] | outcome [4] | outcome [5] | outcome [6] | outcome [7] | outcome [8] | Potency [9] | outcome [10] | outcome [11] | outcome [12] | outcome [13] | outcome [14]

COc1ccc(NS(=O)(=O)c2ccc(N)cc2)nn1
inactive: outcome [1] | outcome [2] | outcome [3] | outcome [4] | outcome [5] | outcome [6] | outcome [7] | outcome [8] | outcome [15] | outcome [10] | outcome [12] | outcome [13] | outcome [14]
62.1%: growth, % of control [19]
101%: parasite growth remaining, % of DMSO control (lower = more inhibition) [17]
141%: parasite growth, % of control (lower = inhibition) [18]

Cc1c(C)c2c(c(C)c1OC(=O)c1cccnc1)CC[C@@](C)(CCC[C@H](C)CCC[C@H](C)CCCC(C)C)O2
inactive: outcome [1] | outcome [2] | outcome [3] | outcome [4] | outcome [5] | outcome [6] | outcome [7] | outcome [8] | outcome [15] | Potency [9] | outcome [10] | outcome [11] | outcome [12] | outcome [13]
